DAX1 inh-1 – inhibits human nuclear receptor DAX1; P51843; HEK293 Gal4-DAX1 luciferase reporter, luminescence; inhibition, % at 6.75 µM; 340,000 tested, 0.99% active; AID 504766;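 active = inhibition above the mean over all tested compounds plus 3 SD, cut at about 4.2% in these data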;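 also: 0% = DAX1-transfected cells with DMSO and 100% = empty-vector control cells with DMSO; inhibition shows as a rise in luminescence from relieved DAX1 repression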
Target sequence (P51843 207-470 limits assumed): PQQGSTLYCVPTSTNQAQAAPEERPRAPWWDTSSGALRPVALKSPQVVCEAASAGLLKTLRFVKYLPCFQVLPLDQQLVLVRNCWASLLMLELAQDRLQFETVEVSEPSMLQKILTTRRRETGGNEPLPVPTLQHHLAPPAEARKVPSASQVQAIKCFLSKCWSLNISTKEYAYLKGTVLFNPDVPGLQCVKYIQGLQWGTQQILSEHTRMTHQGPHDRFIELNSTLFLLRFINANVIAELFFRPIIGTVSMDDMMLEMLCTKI
hgDAF12 agonist – agonists of H. glycines DAF-12 nuclear receptor. HEK293 GAL4-hgDAF12 UAS-luciferase reporter, agonist luminescence; normalized to butyrate control. activation, % at 6.8 µM. 370,000 tested, 1.8% active;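 active = activation above a cutoff set at the mean of all screened compounds plus 3 SD, cut at about 10% in these data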;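 also: 0% = DMSO wells and 100% = sodium butyrate wells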
DAX1 inh-2 – inhibitors of DAX1 repression of SF-1 activated StAR promoter | inhibition, % at 6.8 µM | 370,000 tested, 1.1% active | HEK293T StAR-luciferase reporter, SF-1/DAX-1 repression relief;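 active = inhibition above the mean over all tested compounds plus 3 SD, cut at about 3.6% in these data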;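 also: 0% = DAX-1 cells with DMSO and 100% = cells lacking DAX-1 with DMSO; higher inhibition means more luminescence from relief of DAX-1 repression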
SMARCA2 act – activators of SMARCA2 function; MG213 cells, MMTV-luciferase reporter, dexamethasone, overnight; activation, % at 9.1 µM; 370,000 tested, 1% active; AID 652017; in the data active = activation above about 7.8%;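 also: 0% = vehicle wells and 100% = reference activator wells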
ssDAF-12 act – activates DAF-12 receptor from parasite S. stercoralis | HEK293 ssDAF-12/GRIP1 lit1-tk-luc reporter, luminescence; % of 3 µM dafachronic acid response | activation, % at 6.8 µM | 370,000 tested, 1% active | AID 652126;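 active = activation above the mean over all tested compounds plus 3 SD, cut at about 0.9% in these data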;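 also: 0% = DMSO-only wells and 100% = 3 µM delta7-dafachronic acid wells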
hcDAF-12 act – H. contortus DAF-12 activation, primary screen; AID 652067; HEK293 hcDAF-12 lit1-tk-luc reporter, luminescence; 0% DMSO, 100% Δ7-dafachronic acid; 370,000 tested, 1.4% active; activation, % at 6.8 µM;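 active = activation above the mean of all tested compounds plus 3 SD, cut at about 5.5% in these data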;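 also: 100% = response to 3 µM Δ7-dafachronic acid high control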
* marks the source's active call; other numbers are inactive results; / = no result given; ! = not active in a repeat. Shown are actives, neighbours in structure and some others; about 4.8% of the full set was active somewhere.

SMILES	DAX1 inh-1	hgDAF12 agonist	DAX1 inh-2	SMARCA2 act	ssDAF-12 act	hcDAF-12 act
Cn1c(/C=C/c2ccccc2[N+](=O)[O-])nc2ccccc2c1=O	4.5*	3	-1	1	-1	0
CC(=O)CSc1nnc(-c2ccc(S(=O)(=O)N3CCOCC3)cc2)n1C	5.4*	0	0	-2	-1	0
COc1ccc(CCC(=O)Nc2ncc(C)s2)cc1	1	4	0	-3	2.2*	1
CSc1cccc(NC(=O)Cn2cccc2)c1	1	0	-1	-3	-2	-1
COCc1nnc(NC(C)=O)s1	5.5*	2	0	3	-1	2
COc1ccc(-c2csc(NC(=O)c3ccoc3C)n2)cc1	2	11*	2	3	-2	1
FC(F)(F)c1ccccc1Cc1c(-c2ccco2)nc2c3ccccc3ccn12	/	-1	-1	4	1	2
CC(C(=O)N1CCN(c2ccccc2)CC1)N1C(=O)C2CC=CCC2C1=O (stereo not drawn)	5.0*	0	0	-3	0	-2
O=C(Nc1ccc(Oc2ccc3ccccc3c2)cc1)c1ccco1	-2	-3	-1	-6	-1	-2
Cc1ccc(NC(=O)CSc2ccccc2NC(=O)c2ccccc2)cc1Cl	0	8	0	0	0	5.6*
COC(=O)[C@]12C[C@H](CC(=O)NCCc3ccccc3OC)C(=O)N(CCC3=CCCCC3)C1=C[C@H](C(C)C)O[C@@H]2C1CC1	/	-1	-1	-3	-1	-2
c1ccc2oc(SCc3cn4ccccc4n3)nc2c1	2	10	3.7*	0	-1	5.9*
COc1ccc2oc(C(=O)N3CCN(C(c4ccccc4)c4ccccc4)CC3)c(C)c2c1	-2	-1	-1	-1	-1	0
CNC(=O)c1ccsc1NC(=O)CS(=O)(=O)c1ccccc1	-1	-1	1	0	-1	-1
Cc1ccc(NC(=O)CCCNC(=O)c2ccc(Cl)cc2)nc1	1	4	1	2	-1	0
Clc1ccc(OCc2cn3cccnc3n2)c2ncccc12	0	2	1	0	0	1
O=C(Nc1ccccc1C(F)(F)F)c1cc(-c2ccccc2O)on1	2	12*	2	2	0	0
O=C(O)c1ccc(-n2c(-c3cc(-c4ccco4)[nH]n3)n[nH]c2=S)cc1	-1	0	0	-2	-1	-1
COc1cccc(N(C)C(=O)[C@@H](C2CC2)[C@@H](O)c2ccc3ccccc3c2)c1	/	2	-2	-1	-1	-1
Cc1cc(OCC(=O)OCC(=O)NC2CCS(=O)(=O)C2)ccc1Cl (stereo not drawn)	3	2	1	-2	-1	5.9*
CN(Cc1nc(-c2ccccc2)no1)C1CCOCC1	4.8*	11*	1	7	-1	2
CC(=Cc1ccccc1)C=C1SC(=S)N(CCCC(=O)Nc2ccc(C(=O)O)cc2)C1=O	/	2	4.2*	-1	-2	0
C#CCOCCOCCOCCNc1nc(N2CCOCC2)nc(N2CCN(C(=O)[C@H](CCC(=O)O)n3cc(C(N)CC(C)C)nn3)CC2)n1 (stereo partly drawn)	/	7	/	/	0	2
COc1ccc(C(=O)/C=C/Nc2ccc(S(=O)(=O)Nc3onc(C)c3C)cc2)cc1	1	11*	3.9*	4	1.2*	4
Cc1ccc(OCCC(=O)OCC(=O)NCc2ccccc2)cc1	3	0	1	-1	-1	-2
SMILES	DAX1 inh-1	hgDAF12 agonist	DAX1 inh-2	SMARCA2 act	ssDAF-12 act	hcDAF-12 act
CCOC(=O)c1cc(C(=O)Nc2ccc(C)c(F)c2)nn1C	3	11*	3	4	-1	5
O=C(COc1ccc2c(c1)OCO2)Nc1ccc(Cl)cn1	1	9	1	6	-1	2
Cc1ccc(C(=O)N/N=C\C=C\c2ccc(Br)cc2)cn1	0	1	0	-1	1.0*	6.5*
Cc1ccc(C2c3c(n[nH]c3C(C)C)C(=O)N2c2ccccc2)cc1 (stereo not drawn)	/	-2	0	-6	-1	-1
Cc1ccc(O)c(C(C)c2c[nH]c3ccccc23)c1 (stereo not drawn)	/	-1	0	0	0	4
C=CCN1[C@H](C#N)[C@@H](c2ccc(C#Cc3cccnc3)cc2)[C@H]1CO	/	0	0	0	-1	-1
Nc1ccccc1-c1nc2ccccc2[nH]1	3	11*	4.0*	3	-1	2
COC(=O)C1=C(NC(=O)c2ccc(Br)cc2)CCS1	0	5	0	-2	1	3
C=CCOc1cccc(C2C(C(=O)c3ccco3)=C(O)C(=O)N2Cc2cccnc2)c1 (stereo not drawn)	0	-2	0	-1	-1	-2
Nc1ccc2nc(Cc3ccccc3)[nH]c2c1	4.6*	-3	0	0	-1	1
CC(C)N1C(=O)CN(C2CCCCCC2)C(=O)C1c1ccccc1F (stereo not drawn)	3	11*	1	4	-1	1
COC(=O)C1=C(NC(=O)c2ccc(C)c(C)c2)CCS1	0	4	0	1	0	6.1*
Brc1ccc(CN2CCCc3nc(-c4ccccc4)ccc32)cc1	/	5	-1	-2	1	2
Cc1nnc(NC(=O)Nc2cccc(Cl)c2)s1	0	11*	1	3	0	1
CN1c2ccccc2Oc2nnc(N3CCN(Cc4ccccc4)CC3)cc21	-3	10*	0	5	-2	-1
CCOC(=O)c1c(NC(=O)CSc2nc3cc(Cl)ccc3s2)sc(C(C)=O)c1C	/	1	0	2	-1	5.8*
Cc1ccccc1C(=O)N1CCN(C(=O)C(=O)c2cccc(C(F)(F)F)c2)CC1	/	-1	1	-1	-1	-2
O=C1c2oc3ccccc3c(=O)c2C(c2ccc(O)cc2)N1c1nccs1 (stereo not drawn)	6.1*	-3	0	0	-1	0
Cc1cccc(CN2CCN(c3ccccn3)CC2)c1	2	0	-1	-4	-1	1
CN1[C@H](Cc2ccccc2)COc2cccc(N3CCCC3)c2S1(=O)=O	/	2	0	1	-1	-3
CCOC(=O)CSc1nc2ccccc2c(=O)n1NC(=O)c1ccccc1	0	11*	3.9*	2	1.1*	4

High-throughput results as filed in PubChem.
